PubChem BioAssay (Tox21)
Records with an inconclusive call do not appear. Values without a mark were called inactive. Unless noted, calls come from the whole dose curve; as a rule, active = well fitted cell-killing curve with a large enough effect in the repeat runs (not every such curve was filed as active); inconclusive = weak or mixed curves, or effect the other way; inactive = no such curve, though single readings can be large or run the other way.

target: Bile acid receptor (Homo sapiens) (UniProt Q96RI1); assay: qHTS assay to identify small molecule agonists of the farnesoid-X-receptor (FXR) signaling pathway (AID 743220; active = well fitted activation curve with a large enough effect in the signal ratio in the repeat runs, not every such curve was filed as active; the % refers to the signal ratio); settings: HEK293T FXR-UAS-bla, beta-lactamase FRET ratio, 16 h; series mostly up to 62.6 µM; activation: at the top concentration
Sequence (Q96RI1 whole entry, looked up): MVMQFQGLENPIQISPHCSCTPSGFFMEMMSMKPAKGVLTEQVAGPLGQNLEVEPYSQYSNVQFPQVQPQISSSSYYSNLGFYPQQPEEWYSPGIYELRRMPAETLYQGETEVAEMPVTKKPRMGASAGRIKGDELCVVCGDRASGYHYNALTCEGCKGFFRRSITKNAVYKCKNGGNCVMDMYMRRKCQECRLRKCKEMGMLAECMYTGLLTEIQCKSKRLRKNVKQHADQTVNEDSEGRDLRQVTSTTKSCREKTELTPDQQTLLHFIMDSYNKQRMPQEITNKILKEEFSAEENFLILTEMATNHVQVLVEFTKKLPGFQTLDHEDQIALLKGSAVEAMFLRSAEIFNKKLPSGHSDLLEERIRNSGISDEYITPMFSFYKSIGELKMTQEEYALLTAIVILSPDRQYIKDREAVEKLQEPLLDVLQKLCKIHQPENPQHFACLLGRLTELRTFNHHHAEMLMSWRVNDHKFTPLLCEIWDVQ
How it was run: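 FXR-UAS-bla HEK 293T cells carrying a UAS-driven beta-lactamase reporter were plated for 5 h at 37C/5% CO2, then exposed to DMSO-dissolved Tox21 10K compounds for 16 h at 37C. A LiveBLAzer B/G FRET substrate was loaded for 2 h at room temperature before fluorescence reading.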
% is set by controls: 0 for no effect and ±100 for the full control effect.

Row | SMILES | activation
1 | COCCOCCOCCOC | -0.426%
2 | C=COCCOCCOC=C | 1.51%
3 | BrC/C=C/CBr | 1.21% [at 29.1 µM]
4 | CCCCCCCCCCCCC | -0.977%
5 | C/C=C(\C)C(=O)OCC/C=C\CC | 1.41%
6 | CNC(=O)NC | -0.21% [at 81.1 µM]
7 | CC1CCC(C(C)(C)S)C(=O)C1 (configuration not stated) | 3.18%
8 | CCCCOC(=O)C(=O)OCCCC | -2.41%
9 | CC(C)COC(=O)COc1ccc(Cl)cc1Cl | 2.18%
10 | CNC(=O)C(c1ccccc1)c1ccccc1 | -0.883%
11 | NC(=O)NC(=O)Cc1ccccc1 | -3.09%
12 | CC(=O)OCCCc1ccccc1 | 0.234%
13 | c1ccccc1 | 0.231%
14 | NC(=O)NNC(N)=O | -2.28%
15 | Cc1cc(O)c2c(c1)C(=O)c1cccc(O)c1C2=O | 0.186%
16 | O=C(O)c1ccccc1C(=O)OCc1ccccc1 | -1.14%
17 | CC(C)(CO)[C@@H](O)C(=O)NCCCO | 1.06%

tested on: not listed separately; assay: qHTS assay to identify small molecule antagonists of the farnesoid-X-receptor (FXR) signaling pathway - cell viability counter screen (AID 743221); settings: FXR-bla HEK293T viability, CellTiter-Glo luminescence, 16 h; series mostly up to 62.6 µM; activity change, negative = cytotoxicity: at the top concentration; note: nearly all actives have a fitted effect of over 50% in size
How it was run: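 Cytotoxicity counter screen run in the FXR-bla reporter wells: HEK 293T cells exposed to compound with 50 uM (final) chenodeoxycholic acid for 16 h, 37 C, then viability measured by CellTiter-Glo luminescence after 30 min, room temperature.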

Row | SMILES | activity change, negative = cytotoxicity
18 | NS(=O)(=O)c1ccccc1OC(F)(F)F | 5.37%
19 | CCOC(=O)CC#N | 0.0465%
20 | CC(=O)OCC(=O)[C@@]1(O)[C@H](OC(C)=O)C[C@H]2[C@@H]3CCC4=CC(=O)C=C[C@]4(C)[C@@]3(F)[C@@H](O)C[C@@]21C | 4.45%
21 | C=COCCOCCOC=C | 2.08%
22 | BrC/C=C/CBr | 3.72% [at 29.1 µM]
23 | C[N+](C)(C)CC(O)CCl (configuration not stated) | 2.05% [at 81.1 µM]
24 | CCCCCCCCCCCCC | -3.69%
25 | CCCCC[Si](OCC)(OCC)OCC | 7.69%
26 | C/C=C(\C)C(=O)OCC/C=C\CC | -11.4%
27 | CNC(=O)NC | 5.83% [at 81.1 µM]
28 | CC1CCC(C(C)(C)S)C(=O)C1 (configuration not stated) | 6.06%
29 | CC(=O)N1CCN(c2ccc(O)cc2)CC1 | 2.52%
30 | FC(F)(F)c1ccc(Cl)cc1Cl | -1.37%
31 | CCCCCCCCCCCCCC(=O)OC | 0.103%
32 | CCCCOC(=O)C(=O)OCCCC | 12.5%
33 | Nc1nc(=O)n([C@@H]2O[C@H](CO)[C@@H](O)[C@@H]2F)cc1I | 0.614%
34 | CC(=O)Nc1ccc(C)cc1 | 0.0868%
35 | C=CC(C)(O)CC/C=C(\C)CC (configuration not stated) | -1.93%
36 | O=C(O)c1c(Cl)ccc(Cl)c1Cl | -0.379%
37 | CC(C)COC(=O)COc1ccc(Cl)cc1Cl | 2.17%
38 | CNC(=O)C(c1ccccc1)c1ccccc1 | 0.969%
39 | Cc1nc2ccccc2c(=O)o1 | -1.16% [at 81.1 µM]
40 | C=C[C@@H](C)CCC=C(C)C | 22.1%
41 | NC(=O)NC(=O)Cc1ccccc1 | 9.52%
42 | Nc1ccc(S(=O)(=O)NC(=O)c2ccccc2)cc1 | -2.19%
43 | CC(=O)OCCCc1ccccc1 | 0.164%
44 | CCCCCCCCCCCCOC(C)=O | 24.7%
45 | Cc1cc(O)c2c(c1)C(=O)c1cccc(O)c1C2=O | 3.74%
46 | CN(C)CCOCCN(C)CCO | -1.05%
47 | CC(C)(CO)[C@@H](O)C(=O)NCCCO | -4.19%
